CBX7 inh: inhibitors of human CBX7 binding to H3K27me3 peptide; O95931; AlphaScreen His6-CBX7 / biotin-H3K27me3 peptide binding; hits give low values; normalised signal (fraction of DMSO) (test concentration not listed); 66,000 compounds, 1.1% hits; AID 1224903; in the data active = normalised signal below about 0.5
Target sequence (O95931 whole entry, looked up): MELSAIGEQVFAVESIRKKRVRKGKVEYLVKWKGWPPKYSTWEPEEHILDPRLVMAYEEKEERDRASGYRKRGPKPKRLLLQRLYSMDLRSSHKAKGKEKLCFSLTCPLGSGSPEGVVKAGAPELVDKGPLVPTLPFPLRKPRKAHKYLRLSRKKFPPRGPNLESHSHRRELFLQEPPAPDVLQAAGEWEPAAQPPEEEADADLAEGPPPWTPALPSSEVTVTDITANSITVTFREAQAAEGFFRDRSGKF
Hits are given with their value; – = inactive. Many of the other results were omitted from the sample, so hits are more common in it than they were.

SMILES	CBX7 inh
O=C1CN=C(c2ccccc2)c2cc(Cl)ccc2N1Cc1ccccc1F	–
COc1ccc(CCNCc2cccnc2)cc1OC	–
COc1ccc(Cl)cc1C(=O)Nc1ccc(Br)cc1C(=O)c1ccccc1	–
COCCNC(=O)CN1C(=O)CN=C(c2ccccc2)c2cc(Cl)ccc21	–
CCOc1ccccc1CN(CCc1ccc2c(c1)OCO2)Cc1ccc(F)c(F)c1	0.471
CC1N=C(c2ccccc2)c2cc(Cl)ccc2N(CC(=O)NCCC2=CCCCC2)C1=O (stereo not drawn)	–
COc1ccc(F)c(CNCCc2c(C)[nH]c3ccc(OC)cc23)c1	0.373
CCc1ccccc1NC(=O)C(CC)N1C(=O)C(C)N=C(c2ccccc2)c2ccccc21 (stereo not drawn)	–
CCOC(=O)C1(c2ccccc2)CCN(CC(=O)Nc2ccc(F)cc2)CC1	–
C#CCN1CCC2=C(C1)c1c(O)cc(C(C)C(C)CCCCC)cc1OC2(C)C (stereo not drawn)	–
CCN1CCN(C(=O)Cc2cn(C)c3ccccc23)CC1	–
COc1ccc2[nH]c(C)c(CCNCc3cccnc3)c2c1	–
O=C(c1ccccc1)c1cc(Br)ccc1NC(=O)c1c(F)cccc1F	–
COc1ccc(-n2nnnc2C2(NCCc3c(C)[nH]c4c(Cl)ccc(Cl)c34)CCCCC2)cc1	–
O=C(c1ccccc1)c1cc(Br)ccc1NC(=O)c1nc[nH]c1C(=O)N1CCCCC1	–
CNc1ccc(C)cc1C(=O)c1cccc(Br)c1	0.42
CCc1ccc(NC(=O)CN2C(=O)CN=C(c3ccccc3Cl)c3cc(Cl)ccc32)cc1	–
CCC(C(=O)Nc1cccc(OC)c1)N1C(=O)CN=C(c2ccccc2)c2cc(Cl)ccc21 (stereo not drawn)	–
CCOc1cc(CNCCc2c(C)[nH]c3ccc(OC)cc23)ccc1OC	–
O=C(Cn1cc(C(=O)c2ccccc2)c2ccccc21)NCc1ccc2c(c1)OCO2	–
Cc1ccc(NC(=O)CN2CC(c3ccccc3)CC2=O)cc1Cl (stereo not drawn)	–
COc1ccc(/C=C/c2nc3ccccc3c(=O)n2-c2ccccc2OC)cc1	–
COc1ccc2[nH]c(C)c(CCNCc3ccc(OC(F)(F)F)cc3)c2c1	0.419
COc1ccc(CCNCc2cc(OC)c3c(c2)OCO3)cc1	–
COc1ccc2[nH]c(C)c(CCNCc3ccc(C#N)cc3)c2c1	0.26
